Pf apPOL block = Pf-apPOL DNA polymerase inhibition; Recombinant Pf-apPOL, molecular beacon fluorescence, 1.5 h; inhibition, % at 10 µM; 210,000 compounds, 0.25% hits
mHTT CaM bind = mHTT-calmodulin interaction abrogation | P42858 | AlphaScreen His-mHTT/GST-CaM binding, luminescence | inhibition, % at 15 µM | 190,000 compounds, 3.6% hits | AID 1671202;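 note: 0% = both proteins with DMSO and 100% = one protein alone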
Target sequence (P42858 whole entry, looked up, stated change not applied): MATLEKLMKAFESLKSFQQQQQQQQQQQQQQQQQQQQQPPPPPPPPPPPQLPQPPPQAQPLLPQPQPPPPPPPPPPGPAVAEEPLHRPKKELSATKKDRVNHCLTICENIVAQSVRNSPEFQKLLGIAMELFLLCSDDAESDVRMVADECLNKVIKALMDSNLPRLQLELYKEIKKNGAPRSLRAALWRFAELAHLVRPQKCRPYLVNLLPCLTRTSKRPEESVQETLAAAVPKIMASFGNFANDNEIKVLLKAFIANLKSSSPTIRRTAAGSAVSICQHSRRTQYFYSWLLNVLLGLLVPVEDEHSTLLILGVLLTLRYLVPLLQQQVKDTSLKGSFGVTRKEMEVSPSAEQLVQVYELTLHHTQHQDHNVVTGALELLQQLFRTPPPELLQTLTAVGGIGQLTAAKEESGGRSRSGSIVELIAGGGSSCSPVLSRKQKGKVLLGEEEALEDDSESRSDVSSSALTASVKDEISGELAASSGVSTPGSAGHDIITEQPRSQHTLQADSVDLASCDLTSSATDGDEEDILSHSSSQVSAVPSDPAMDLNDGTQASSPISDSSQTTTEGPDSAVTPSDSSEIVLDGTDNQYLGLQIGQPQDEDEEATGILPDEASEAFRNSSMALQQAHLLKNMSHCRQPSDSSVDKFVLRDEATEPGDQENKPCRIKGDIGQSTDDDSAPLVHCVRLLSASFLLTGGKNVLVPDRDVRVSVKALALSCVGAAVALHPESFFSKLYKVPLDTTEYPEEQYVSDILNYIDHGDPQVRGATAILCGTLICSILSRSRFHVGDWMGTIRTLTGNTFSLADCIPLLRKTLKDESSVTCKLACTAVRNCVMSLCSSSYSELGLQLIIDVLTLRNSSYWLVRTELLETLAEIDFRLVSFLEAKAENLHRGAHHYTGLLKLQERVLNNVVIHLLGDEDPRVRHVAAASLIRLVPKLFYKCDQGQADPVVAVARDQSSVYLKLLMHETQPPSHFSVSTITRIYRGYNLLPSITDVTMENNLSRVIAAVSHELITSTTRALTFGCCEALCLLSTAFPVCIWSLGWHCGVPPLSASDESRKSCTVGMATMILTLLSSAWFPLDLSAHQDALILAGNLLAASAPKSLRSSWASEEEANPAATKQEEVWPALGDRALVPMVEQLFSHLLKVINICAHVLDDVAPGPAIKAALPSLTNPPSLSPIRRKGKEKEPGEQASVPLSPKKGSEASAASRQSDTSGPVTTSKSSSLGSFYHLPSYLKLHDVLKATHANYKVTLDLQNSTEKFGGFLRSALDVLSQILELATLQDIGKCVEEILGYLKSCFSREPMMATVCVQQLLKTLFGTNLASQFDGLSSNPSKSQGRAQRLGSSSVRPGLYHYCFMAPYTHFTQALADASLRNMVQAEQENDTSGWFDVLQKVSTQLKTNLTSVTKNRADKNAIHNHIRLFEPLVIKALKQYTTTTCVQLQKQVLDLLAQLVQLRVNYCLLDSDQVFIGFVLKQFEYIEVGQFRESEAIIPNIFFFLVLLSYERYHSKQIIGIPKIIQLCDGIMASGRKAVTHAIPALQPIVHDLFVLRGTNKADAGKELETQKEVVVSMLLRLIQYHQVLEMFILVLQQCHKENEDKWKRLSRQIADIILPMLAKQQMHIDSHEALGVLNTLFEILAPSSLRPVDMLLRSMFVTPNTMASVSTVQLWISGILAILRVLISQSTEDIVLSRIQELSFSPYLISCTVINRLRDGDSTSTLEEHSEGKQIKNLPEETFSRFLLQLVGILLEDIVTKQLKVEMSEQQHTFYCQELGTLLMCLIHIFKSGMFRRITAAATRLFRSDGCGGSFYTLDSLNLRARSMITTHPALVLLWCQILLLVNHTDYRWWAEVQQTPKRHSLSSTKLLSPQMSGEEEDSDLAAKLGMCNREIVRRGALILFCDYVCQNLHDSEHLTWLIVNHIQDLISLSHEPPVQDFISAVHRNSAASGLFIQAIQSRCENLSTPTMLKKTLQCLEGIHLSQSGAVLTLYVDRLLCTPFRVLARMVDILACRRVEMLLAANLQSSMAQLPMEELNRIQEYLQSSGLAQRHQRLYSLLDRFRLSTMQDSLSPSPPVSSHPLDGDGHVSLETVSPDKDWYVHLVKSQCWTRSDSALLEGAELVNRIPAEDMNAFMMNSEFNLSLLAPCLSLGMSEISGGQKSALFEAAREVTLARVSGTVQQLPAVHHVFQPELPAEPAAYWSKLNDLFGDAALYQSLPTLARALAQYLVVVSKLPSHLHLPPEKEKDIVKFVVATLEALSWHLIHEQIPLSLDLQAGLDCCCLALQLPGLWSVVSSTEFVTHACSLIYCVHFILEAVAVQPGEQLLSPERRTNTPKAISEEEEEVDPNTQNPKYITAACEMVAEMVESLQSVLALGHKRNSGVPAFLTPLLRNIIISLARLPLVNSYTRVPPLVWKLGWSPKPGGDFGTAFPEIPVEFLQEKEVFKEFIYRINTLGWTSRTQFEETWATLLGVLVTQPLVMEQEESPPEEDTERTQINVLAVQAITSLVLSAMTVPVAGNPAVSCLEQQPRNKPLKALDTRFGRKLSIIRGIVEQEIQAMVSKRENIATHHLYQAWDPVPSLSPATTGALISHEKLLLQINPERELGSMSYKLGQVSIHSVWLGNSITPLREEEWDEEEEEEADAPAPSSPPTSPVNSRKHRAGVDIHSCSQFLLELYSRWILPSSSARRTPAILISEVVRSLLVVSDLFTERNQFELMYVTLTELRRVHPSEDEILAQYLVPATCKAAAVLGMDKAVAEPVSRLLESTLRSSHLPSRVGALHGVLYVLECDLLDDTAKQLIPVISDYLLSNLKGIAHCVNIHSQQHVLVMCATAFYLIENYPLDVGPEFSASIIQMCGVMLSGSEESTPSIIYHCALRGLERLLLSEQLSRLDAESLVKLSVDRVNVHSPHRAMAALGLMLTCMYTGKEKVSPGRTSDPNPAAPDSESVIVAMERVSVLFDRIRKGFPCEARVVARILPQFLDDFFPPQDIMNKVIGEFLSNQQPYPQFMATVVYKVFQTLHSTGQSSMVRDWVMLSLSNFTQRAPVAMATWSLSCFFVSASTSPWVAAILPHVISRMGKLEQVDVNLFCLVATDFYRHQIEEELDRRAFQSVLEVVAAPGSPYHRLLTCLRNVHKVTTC
* hit, by the source's call; . = no result shown. The sample as a whole holds a higher share of hits than the screen did. Cut-off read from the data, not from the text of the source: active = inhibition above about 50%; inactive = the rest.

SMILES	Pf apPOL block	mHTT CaM bind
O=C(c1ccccc1)N1CCCC2(CC(c3cccnc3)=CO2)C1 (stereo unspecified)	-10	97*
O=C(Cc1ccc(F)cc1)N1CCc2ccccc2C1	-4	-5
O=C(c1ccccn1)N1CCCC2(C1)Nc1ccccc1NC2=NC1CCCC1 (stereo unspecified)	0	24
O=C(O)C1CC(=O)N(Cc2ccc(Cl)cc2)C(=Nc2ccc(Cl)cc2)S1 (stereo unspecified)	-13	27
COC(=O)N[C@@H]1CSC[C@@H]1O	.	-3
O=C(c1ccco1)N1CCCC2(CC(c3cccc(Cl)c3)=CO2)C1 (stereo unspecified)	-4	90*
N#Cc1ccc(CN2CCC(c3nc(-c4cnccn4)n[nH]3)CC2)cc1	-2	10
CC(C)CN1CCC(C(=O)N2CCCC2)CC1	88*	-4
Cc1ccc(C(=O)N2CCC(COc3ccc(C(=O)NC4CC4)cc3)CC2)cc1	-4	17
Cc1nc(-c2cccnc2)nc2c1CCC(=O)N2CCN(C)C	-6	1
CC1=CC(=NS(=O)(=O)c2ccc(Cl)cc2)C(C)=CC1=O	-2	65*
COc1ccc(C2/C=C\CN(C(=O)C3CCCC3)CC(=O)N2Cc2ccc(F)cc2)cc1 (stereo unspecified)	-3	63*
CN1CCN(C(=O)C2CC(c3ccccc3)=NO2)CC1 (stereo unspecified)	-3	3
Cc1ccc(CNC(=O)c2cc3n(n2)CCCN(Cc2cccc(C)c2)C3=O)cc1	-2	-1
Cc1ccccc1Cn1cc(SCC(=O)N2CCCCC2)c2ccccc21	3	86*
COc1ccc(N2CCN(Cc3nc4cc(Cl)c(Cl)cc4[nH]c3=O)CC2)cc1	0	53*
COc1cc(OC)cc(-n2nc(C(=O)N(C)C3CCCCC3)c3ccccc3c2=O)c1	-2	1
CC1Oc2ccccc2N(Cc2nc(-c3ccc(Br)cc3)no2)C1=O (stereo unspecified)	2	-24
CC(C)CC1C(=O)N(Cc2cn(CCC3OCCO3)nn2)CCS(=O)(=O)N1Cc1ccc(-c2ccc(F)cc2)cc1 (stereo unspecified)	-7	68*
Cc1nn(C)c(C)c1CNC(=O)c1ccc2c(c1)NC(=O)C1CCCCN21 (stereo unspecified)	-3	7
NC(=S)N1N=C(c2ccccc2)CC1c1ccccc1 (stereo unspecified)	.	7
Cc1cccc(C2CC(c3ccc(Cl)cc3)Nc3nnnn32)c1 (stereo unspecified)	4	18
Cn1c(N2CCCC(C(=O)NCCC3=CCCCC3)C2)cc(=O)n(C)c1=O (stereo unspecified)	0	11
Cc1ccc2ccc(C(Nc3ccccn3)c3ccccc3C)c(O)c2n1 (stereo unspecified)	-33	68*
CCc1c(O)nc2ccccn2c1=O	73*	-8
SMILES	Pf apPOL block	mHTT CaM bind
Cc1ccc2c(c1)/C(=C/c1ccc3c(c1)OCO3)c1cccnc1-2	-4	52*
O=C(CC(=O)c1ccc([N+](=O)[O-])cc1)Nc1ccc2c(c1)OCO2	-4	51*
COc1cccc(C2CC(c3ccccc3Cl)Nc3nc(N)nn32)c1 (stereo unspecified)	-3	30
COc1ccc(OCc2noc(CNC(=O)c3ccc[nH]c3=O)n2)cc1	0	-8
Cc1ccccc1NC(=O)N1CC2CCCN2c2ccccc21 (stereo unspecified)	-2	61*
O=C(c1ccccc1)N1CCC(n2c(-c3ccoc3)nc3cccnc32)C1 (stereo unspecified)	-2	19
CCc1ccccc1NC(=O)COc1cc(C)nc(N2CCCC2)n1	-2	-4
CC(C)CCNC(=O)CC1CCN(S(=O)(=O)c2ccc(Br)s2)CC1	1	-9
N#CC1=C(N)NC(S)=C(C#N)C12CCCCC2	.	0
CN(c1ccccc1)C(C(=O)NC1CCCCC1)c1cc2c(cc1[N+](=O)[O-])OCO2 (stereo unspecified)	4	30
CCC(=O)N1CCCC1c1nc2cc(-c3cccc(F)c3)ccc2o1 (stereo unspecified)	-4	41
CC1CCN(C(=O)c2ccccc2N2CCC(NC(=O)C3CCC3)CC2)CC1	-47	27
O=C(NCCNc1ccc(Nc2ccccn2)nn1)Nc1ccc(F)c(Cl)c1	-5	100*
COc1cc(NC(=O)CN2C(=O)C(c3ccc(F)cc3)=NC2(C)C)cc(OC)c1	-11	9
COc1ccc(-c2n[nH]c(C)c2Oc2ccc(F)cc2)c(O)c1	-8	34
CC(=O)N1CCN(c2nc(C3CC3)nc(C)c2Cc2ccccc2F)CC1	2	8
O=C(CN1CCC(c2nc(-c3cccs3)no2)CC1)Nc1ccccc1C(F)(F)F	-3	-16
O=c1cc(-c2ccc([N+](=O)[O-])cc2)nc2c(-c3ccc(Cl)cc3)c[nH]n12	4	54*
CCn1c(CCNC(=O)c2ccccc2)nc2c(C)cccc2c1=O	-6	24
Cc1cc(O)c(C(C)(C)c2c(O)cc(C)cc2C(C)(C)C)c(C(C)(C)C)c1	.	-7
O=C(CN1C(=O)/C(=C/c2ccc(Cl)cc2)Sc2ccccc21)NCC1CCCO1 (stereo unspecified)	-2	16
Cc1ccc(Cc2nc(-c3ccc(=O)[nH]c3)no2)cc1	2	-1
COc1cc(C=C2SC(=S)N(c3cccc(O)c3)C2=O)ccc1O	-81	81*
C(=Cc1c[nH]c2ccccc12)c1ccccc1	-2	.
Oc1c(C=NC2CCCCC2)[nH]c2ccc(Br)c(Cl)c12	9	76*
SMILES	Pf apPOL block	mHTT CaM bind
COc1cccc(NC(=O)Nc2nnc(-c3ccc(C)cc3)s2)c1	2	0
CCc1nnc(NC(=O)c2ccc(S(=O)(=O)N(C)C)cc2)o1	-4	24
N#CC1=C(SCC(=O)Nc2ccccc2)NC(=O)C(C#N)C12CCCC2 (stereo unspecified)	-4	-3
CC(=O)c1cccc(NS(=O)(=O)c2cc(Cl)c(Cl)cc2Cl)c1	-6	-5
CC(C)CC1C(=O)N(Cc2cn(Cc3ccco3)nn2)CCS(=O)(=O)N1Cc1ccc(-c2cccc(N(C)C)c2)cc1 (stereo unspecified)	-4	68*
Cc1ccccc1-c1ncccc1C(=O)N1CCC(C(=O)NCCC(C)C)CC1	-3	3
COc1ccc(/C=C2/SC(N3CCC(C)CC3)=NC2=O)c(OC)c1	-4	58*
Cc1cc(C)c(O)c(N=Cc2cc(Cl)cc([N+](=O)[O-])c2O)c1	0	32
Cc1cccc(N2C=NS(=O)(=O)c3cccnc32)c1	-2	-4
COc1ccc(CN2CCCC2c2c(C)noc2C)cc1 (stereo unspecified)	-3	-14
COc1ccc(C(=O)CC(=O)c2ccccc2)cc1	4	42
COc1ccc(C2=NN3C(C2)c2cccc(OC)c2OC32CCCCC2)cc1OC (stereo unspecified)	-10	52*
C#CC(C)(C)OC(=O)C1CC(C)=CCC1C(=O)O (stereo unspecified)	.	2
Cc1ccc(N2CCN(C(=O)c3ccnc(N4CCNC(c5ccccc5)C4)c3)CC2)cc1 (stereo unspecified)	-6	24
COc1cccc(-c2nc(C3CCN(C(=O)c4nccc5ccccc45)CC3)no2)c1	-6	98*
CN(Cc1ccccc1)Cc1cncc(-c2cc3ccccc3s2)c1	-2	80*
